Reference: PubChem BioAssay (NCATS)
“And” between values parts separate entries of the source, which are not always exact repeats. Identical values can stand only once. Records with an inconclusive call do not appear. Some of the results follow. The source made the active and inactive calls. Unless noted, the call rests on the fitted dose curve; in most records, active means well fitted inhibition curve with a large enough effect; inconclusive means small, poorly fitted or top-dose-only effect, or another doubt; inactive means no such curve, though single readings can be large or run the other way.

Molecular target: Thyroid hormone receptor beta (Homo sapiens) (UniProt P10828)
Assay: qHTS assay for small molecule agonists of thyroid hormone receptor beta signaling (AID 588545; calls by dose curve; further: potency means the concentration at half of the fitted maximal effect;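 on activation: 0% = DMSO only and 100% = 10 nM T3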)
Conditions: TR-UAS-bla GripTite HEK 293, beta-lactamase ratio, agonist mode, 18 h; series mostly up to 76.7 µM; activation: at the top concentration
In short: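 TR-UAS-bla GripTite HEK 293 cells (2500/well, medium with 2% charcoal/dextran FBS) were treated in agonist mode for 18 h at 37 C, titrated. Beta-lactamase was read by CCF4 ratio after 2 h; normalized to 10 nM T3 (100%) and DMSO, Hill-fitted for EC50 and efficacy.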

Thyroid hormone receptor beta (Homo sapiens), sequence (P10828 whole entry, looked up): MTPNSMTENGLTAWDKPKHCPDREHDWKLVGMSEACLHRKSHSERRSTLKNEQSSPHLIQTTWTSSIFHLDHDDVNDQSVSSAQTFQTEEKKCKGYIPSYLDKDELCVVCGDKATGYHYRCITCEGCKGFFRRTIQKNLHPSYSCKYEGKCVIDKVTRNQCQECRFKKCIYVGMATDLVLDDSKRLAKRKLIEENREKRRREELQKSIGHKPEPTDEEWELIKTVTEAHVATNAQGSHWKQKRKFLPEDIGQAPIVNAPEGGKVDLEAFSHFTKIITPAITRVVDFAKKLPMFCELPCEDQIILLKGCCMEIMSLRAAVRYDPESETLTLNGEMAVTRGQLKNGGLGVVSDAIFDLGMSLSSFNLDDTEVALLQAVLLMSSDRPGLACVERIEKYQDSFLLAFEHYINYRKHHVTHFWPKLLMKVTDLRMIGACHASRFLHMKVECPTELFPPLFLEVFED

For `O=C(Nc1ccccc1)c1cc(Cl)ccc1O`, which “activation” value is on record?
Its value is -6.33% (inactive).

For `c1cc2ccc3ccc4ccc5cccc6c(c1)c2c3c4c56`, which Potency is on record?
The Potency was 25.1 µM (active).

Which “activation” value does the source give for `OCCOCCOCCOCCOCCO` here?
Its value is -6.96% (inactive).

Test system: not listed separately
Assay: qHTS assay for small molecule antagonists of retinoid X receptor alpha signaling (AID 588546; active means well fitted inhibition curve with a large enough effect in the signal ratio, with a control signal flat, not every such curve was filed as active; the % refers to the signal ratio;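 further: cells stimulated with 9-cis-retinoic acid as agonist; on the % scale 0 is the no-effect control and ±100 the full control effect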)
Conditions: HEK293T RXRa-UAS-bla, beta-lactamase ratio, antagonist mode; measured here: W530 green channel, cytotoxicity proxy
In short: (§1)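 Beta-lactamase reporter inhibition, read as CCF4 fluorescence ratio (ex 405, em 460/530 nm) after 2 h at RT. HEK293T UAS-bla cells, 2500/well, were stimulated with 9-cis-RA at 500 or 100 nM final alongside test compound for 18 h at 37 C.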

Which max response does the source give for `CC1(C)C(=O)N(Br)C(=O)N1Cl` here?
Its max response is -9.45%.

With `CCCOC(=O)NCCCN(C)C` as the compound, how does the max response read?
The max response was -8.13%.

For `CCNc1nc(N)nc(Cl)n1`, which max response is on record?
The max response was -17.5% and -16.5%.

Which max response does the source give for `O=c1oc(=O)c2cc3c(=O)oc(=O)c3cc12` here?
Its max response is 2.24%.

Which max response does the source give for `OCCOCCOCCOCCOCCO` here?
The max response was -8.78%.

Molecular target: Retinoic acid receptor RXR-alpha (Homo sapiens) (UniProt P19793)
Assay: as above
Conditions: HEK293T RXRa-UAS-bla, beta-lactamase ratio, antagonist mode
In short: as §1

Retinoic acid receptor RXR-alpha (Homo sapiens), sequence (P19793 whole entry, looked up): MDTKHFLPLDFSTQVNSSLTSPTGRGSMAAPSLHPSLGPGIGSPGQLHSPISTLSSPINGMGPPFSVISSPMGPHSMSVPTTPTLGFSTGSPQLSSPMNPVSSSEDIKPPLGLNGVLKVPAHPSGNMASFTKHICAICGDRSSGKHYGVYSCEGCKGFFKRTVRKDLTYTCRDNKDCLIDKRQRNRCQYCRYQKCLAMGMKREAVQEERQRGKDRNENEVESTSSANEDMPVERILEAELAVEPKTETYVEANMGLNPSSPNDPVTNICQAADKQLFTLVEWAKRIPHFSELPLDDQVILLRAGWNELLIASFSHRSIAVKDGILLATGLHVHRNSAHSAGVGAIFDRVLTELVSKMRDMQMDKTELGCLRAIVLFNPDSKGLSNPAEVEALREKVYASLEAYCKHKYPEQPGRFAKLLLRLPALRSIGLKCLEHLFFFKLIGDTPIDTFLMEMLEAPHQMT

Which max response does the source give for `CC1(C)C(=O)N(Br)C(=O)N1Cl` here?
The max response was -6.62% (inactive).

Which max response does the source give for `CCCOC(=O)NCCCN(C)C` here?
The max response was 1.48% (inactive).

With `CCNc1nc(N)nc(Cl)n1` as the compound, how does the max response read?
The max response was 7.29% (inactive) and -4.52% (inactive).

For `OCCOCCOCCOCCOCCO`, which max response is on record?
The max response was 0.858% (inactive).

Molecular target: Thyroid hormone receptor beta (Homo sapiens) (UniProt P10828)
Assay: qHTS assay for small molecule antagonists of thyroid hormone receptor beta signaling (AID 588547; active means well fitted inhibition curve with a large enough effect in the signal ratio, with a control signal flat, not every such curve was filed as active; the % refers to the signal ratio;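 further: cells stimulated with 0.4 nM T3 agonist during compound exposure; on the % scale 0 is the no-effect control and ±100 the full control effect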)
Conditions: TR-UAS-bla HEK293, beta-lactamase ratio, antagonist mode, 18 h
In short: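 TR-UAS-bla GripTite HEK293 cells in 2% charcoal/dextran FBS medium were preincubated 4 h at 37 C, given compound (0.59 nM to 92 uM) plus 0.4 nM T3 (final) for 18 h, then CCF4 for 2 h at RT; Hill fit gave IC50.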

For `CN(C)c1ccc(C(c2ccccc2)c2ccc(N(C)C)cc2)cc1`, which activity change % (negative = inhibition) is on record?
The activity change % (negative = inhibition) was 13.2% (inactive).

For `CC1(C)C(=O)N(Br)C(=O)N1Cl`, which activity change % (negative = inhibition) is on record?
The activity change % (negative = inhibition) was -12% (inactive).

With `CCCOC(=O)NCCCN(C)C` as the compound, how does the activity change % (negative = inhibition) read?
Its activity change % (negative = inhibition) is 1.87% (inactive).

Which activity change % (negative = inhibition) does the source give for `CCNc1nc(N)nc(Cl)n1` here?
The activity change % (negative = inhibition) was -8.97% (inactive).

For `S=C([S-])NCCNC(=S)[S-].[Mn+2]`, which activity change % (negative = inhibition) is on record?
The activity change % (negative = inhibition) was -12.7% (inactive).

With `CCN(Cc1c(F)cccc1Cl)c1c([N+](=O)[O-])cc(C(F)(F)F)cc1[N+](=O)[O-]` as the compound, how does the activity change % (negative = inhibition) read?
The activity change % (negative = inhibition) was -17.5% (inactive).

For `O=c1oc(=O)c2cc3c(=O)oc(=O)c3cc12`, which activity change % (negative = inhibition) is on record?
Its activity change % (negative = inhibition) is -2.54% (inactive).

Which activity change % (negative = inhibition) does the source give for `OCCOCCOCCOCCOCCO` here?
The activity change % (negative = inhibition) was -16.4% (inactive).

Molecular target: Vitamin D3 receptor (Homo sapiens) (UniProt P11473)
Assay: qHTS for Inhibitors of the vitamin D receptor (VDR): Hit Validation in Primary Screen (AID 602199); further: potency means the concentration at half of the fitted maximal effect
Conditions: VDR-coactivator inhibition assay, qHTS confirmation
In short: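 Fluorescence polarization assay of VDR binding to Alexa 647-labelled SRC2-3 coactivator peptide: 800nM VDR with 5uM LG19078 agonist, compounds, 2 h at room temperature, read Ex 620 nm/Em 688 nm.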

Vitamin D3 receptor (Homo sapiens), sequence (P11473 whole entry, looked up): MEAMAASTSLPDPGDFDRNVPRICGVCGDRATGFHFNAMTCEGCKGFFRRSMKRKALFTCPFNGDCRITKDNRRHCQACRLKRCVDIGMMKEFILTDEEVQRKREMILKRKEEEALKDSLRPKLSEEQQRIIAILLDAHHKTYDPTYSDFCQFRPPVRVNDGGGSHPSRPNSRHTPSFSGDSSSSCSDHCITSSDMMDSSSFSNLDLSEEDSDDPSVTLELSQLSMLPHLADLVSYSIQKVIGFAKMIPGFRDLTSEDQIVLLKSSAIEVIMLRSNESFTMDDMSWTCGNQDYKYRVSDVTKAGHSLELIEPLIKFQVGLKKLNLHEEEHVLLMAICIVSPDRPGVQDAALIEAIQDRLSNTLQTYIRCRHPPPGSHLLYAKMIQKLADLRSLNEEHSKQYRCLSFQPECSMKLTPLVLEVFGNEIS

With `O=[N+]([O-])c1c(NCCO)cc(Sc2nc3ccccc3s2)c2nonc12` as the compound, how does the Potency read?
The Potency was 3.36 µM (active).

Which Potency does the source give for `O=C1C=C(c2ccc(Cl)cc2)C(=O)N1Nc1ccccc1` here?
Its Potency is 2.99 µM (active).

Which Potency does the source give for `COc1ccc(CS(=O)/C(Cl)=C(/Cl)C(=O)Nc2ccc(OC)nc2)cc1` (stereo not drawn) here?
Its Potency is 5.97 µM (active).

With `Cc1cccc(Oc2c([N+](=O)[O-])c(=O)n(C)c3ccccc23)c1` as the compound, how does the Potency read?
The Potency was 21.2 µM (active).

Which Potency does the source give for `Cc1nc(-c2ccccc2)sc1C(=O)/C=C/c1ccccc1` here?
Its Potency is 16.8 µM (active).

For `C=CCOc1ccc(/C=C2/C(=O)ON=C2C)cc1OCC`, which Potency is on record?
Its Potency is 10.6 µM (active).

Which Potency does the source give for `O=[N+]([O-])/C=C/c1ccc2c(ccn2Cc2ccccc2)c1` here?
The Potency was 6.7 µM (active).

With `O=C(CCN1CCc2ccccc2C(O)(c2ccccc2)C1)c1ccc2c(c1)OCCO2` (stereo not drawn) as the compound, how does the Potency read?
The Potency was 10.6 µM (active).

Which Potency does the source give for `O=c1[nH]c(/C=C\c2cccc(C(F)(F)F)c2)nc(O)c1[N+](=O)[O-]` here?
The Potency was 18.9 µM (active).

With `Cc1cccc(CS(=O)(=O)c2ncc(Cl)c(C(=O)Nc3ccc(F)cc3)n2)c1` as the compound, how does the Potency read?
Its Potency is 3.36 µM (active).

For `Cc1ccc(-c2nc3ccccn3c2Nc2c(C)cccc2C)o1`, which Potency is on record?
The Potency was 17.8 µM (active).

For `O=C(/C=C/c1ccc(Cl)cc1Cl)c1cccnc1`, which Potency is on record?
Its Potency is 9.47 µM (active).

For `C[C@@H](NC(=O)OC(C)(C)C)c1nnc(S(=O)(=O)Cc2ccccc2)o1`, which Potency is on record?
The Potency was 11.2 µM (active).

For `CC1CCN(C(=S)c2ccc(-c3ccc(Cl)cc3Cl)o2)CC1`, which Potency is on record?
Its Potency is 21.2 µM (active).

Which Potency does the source give for `CCOc1ccc(N(Cc2ccccc2)C(=O)c2nc(S(C)(=O)=O)ncc2Cl)cc1` here?
Its Potency is 4.47 µM (active).

With `CCCCS(=O)(=O)c1oc(-c2cccs2)nc1S(=O)(=O)c1ccccc1` as the compound, how does the Potency read?
Its Potency is 2.24 µM (active).

Which Potency does the source give for `CSc1nnc(NC(=O)c2nc(S(=O)(=O)Cc3ccc(C)cc3)ncc2Cl)s1` here?
Its Potency is 7.52 µM (active).

For `O=C(/C=C/c1ccc(Cl)c([N+](=O)[O-])c1)c1cccnc1`, which Potency is on record?
The Potency was 2.51 µM (active).

Which Potency does the source give for `O=C(Nc1nc(-c2ccncc2)cs1)C1COc2ccccc2O1` (stereo not drawn) here?
The Potency was 2.82 µM (active).

Which Potency does the source give for `CCOC(=O)N1CCN(C(c2cccnc2)c2ccc3cccnc3c2O)CC1` (stereo not drawn) here?
The Potency was 7.52 µM (active).

Which Potency does the source give for `COC(=O)c1sc(-c2ccc(C(C)(C)C)cc2)cc1NC(=O)/C=C/C(=O)O` here?
Its Potency is 11.9 µM (active).

For `Cc1ccc(O)c(NC(=O)CCS(=O)(=O)c2nc(-c3ccc4c(c3)OCO4)cc(C(F)(F)F)n2)c1`, which Potency is on record?
Its Potency is 14.1 µM (active).

Which Potency does the source give for `Cc1cc(C)nc(S/C=C/C(=O)c2ccccc2)n1` here?
The Potency was 3.55 µM (active).

With `CCOC(=O)c1sc(=S)n2c1[nH]c(=O)c1ccc(C(=O)OC)cc12` as the compound, how does the Potency read?
The Potency was 7.94 µM (active).

For `O=C(/C=C/c1ccccc1)c1ccccc1O`, which Potency is on record?
Its Potency is 23.8 µM (active).

For `CCOC(=O)c1sc(NC(=O)CSc2nc(C)cc(C(F)(F)F)n2)c(C#N)c1C`, which Potency is on record?
Its Potency is 11.9 µM (active).

For `c1ccc2c(C[n+]3csc4ccccc43)cccc2c1`, which Potency is on record?
Its Potency is 5.62 µM (active).

For `COc1ccc(OCc2nnc3n2N=C(c2ccccc2)C(CC(=O)O)S3)cc1` (stereo not drawn), which Potency is on record?
The Potency was 1.58 µM (active).
